Experimental data: PubChem BioAssay (NCI)
About 83,000 compounds went through this panel and 20% of them were active in at least one assay; those are over-represented in the sample as a whole.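 For each line, cells grew in 96-well plates with the test compound present at a single concentration for 48 hours.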 A number with no mark means an inactive call. Active and inactive are the calls of the source. How the source made its calls: active means growth percent below 10; inactive means the rest.

Key:
Assay in all cases: NCI-60 one-dose screen, 48 h (100 = growth as untreated, 0 = no growth, -100 = all killed)
Details in all cases: 10 µM unless noted
SK-MEL-2 melanoma = system: SK-MEL-2 melanoma
EKVX NSCLC = system: EKVX NSCLC
SN12C renal = system: SN12C renal
UO-31 renal = system: UO-31 renal
TK-10 renal = system: TK-10 renal
ACHN renal = system: ACHN renal
CAKI-1 renal = system: CAKI-1 renal
A498 renal = system: A498 renal
CCRF-CEM leukemia = system: CCRF-CEM leukemia
SR leukemia = system: SR leukemia
RPMI-8226 leukemia = system: RPMI-8226 leukemia
OVCAR-8 ovarian = system: OVCAR-8 ovarian
OVCAR-5 ovarian = system: OVCAR-5 ovarian
OVCAR-4 ovarian = system: OVCAR-4 ovarian
SK-OV-3 ovarian = system: SK-OV-3 ovarian
IGROV1 ovarian = system: IGROV1 ovarian
OVCAR-3 ovarian = system: OVCAR-3 ovarian
HS 578T breast = system: HS 578T breast
NCI/ADR-RES ovarian = system: NCI/ADR-RES ovarian
MOLT-4 leukemia = system: MOLT-4 leukemia

| SMILES | growth (SK-MEL-2 melanoma) | growth (EKVX NSCLC) | growth (SN12C renal) | growth (UO-31 renal) | growth (TK-10 renal) | growth (ACHN renal) | growth (CAKI-1 renal) | growth (A498 renal) | growth (CCRF-CEM leukemia) | growth (SR leukemia) | growth (RPMI-8226 leukemia) | growth (OVCAR-8 ovarian) | growth (OVCAR-5 ovarian) | growth (OVCAR-4 ovarian) | growth (SK-OV-3 ovarian) | growth (IGROV1 ovarian) | growth (OVCAR-3 ovarian) | growth (HS 578T breast) | growth (NCI/ADR-RES ovarian) | growth (MOLT-4 leukemia) |
| --- | --- | --- | --- | --- | --- | --- | --- | --- | --- | --- | --- | --- | --- | --- | --- | --- | --- | --- | --- | --- |
| CN(C)CCCN(CCC1CCCCC1)CCC1CCCCC1 | 61.4% | 73.2% | 80.4% | 42% | 85.2% | 65.8% | 52.9% | 58.8% | 21.4% | -35.3% (active) | 23.8% | 81.1% | 83.3% | 71.2% | 97% | 39.7% | 34.6% | 58.1% | 74.4% |  |
| COC(=O)[C@@H](Cc1c[nH]c2ccccc12)NC[C@@H](O)CN1C(=O)/C(=C\c2cc(OC)c(OC)c(OC)c2)c2ccccc21 | 58.1% | 85.7% | 73% | 58.3% | 101% | 75.5% | 73.1% | 69.5% | 20.7% | 12.2% | 6.06% (active) | 59.3% | 105% | 63.1% | 98.6% | 78.9% | 65.3% | 76% | 78.6% |  |
| CCCCCN(CCCCC)CC(O)c1c(Cl)ccc2ccccc12 (centres undefined) | 93.4% | 62.5% | 70.2% | 37.2% | 98.1% | 54.7% | 60% | 68.3% | 67.2% | 32.9% | 66.2% | 87.5% | 65.8% | 79.5% | 93.6% | 63% | 90.7% | 80% | 77.8% |  |
| CC(C)(C)n1cc(-c2ccnc(NCCNS(=O)(=O)c3ccc(Br)cc3)c2)c(-c2cccc(O)c2)n1 | 30.3% | 43.4% | 35.7% | 22.7% | 55.6% | 25% | 29.1% | 11.5% | 27.7% | -10.5% (active) | 3.61% (active) | 35.7% | 47.5% | 42.8% | 53.2% | 40.4% | 38.6% | 16.8% | 33% |  |
| CN1CCN(Cc2ccc(NC(=O)c3cncc(C#Cc4c(N)ncc5c(F)cccc45)c3)cc2C(F)(F)F)CC1 | -65.4% (active) | 10.6% | -92.6% (active) | -86.2% (active) | -95.1% (active) | -79% (active) | -70.4% (active) | -1.72% (active) | -39.8% (active) | -49% (active) |  | -72.8% (active) | -33.3% (active) | -59.1% (active) | 2.69% (active) |  | -84.8% (active) | -25.8% (active) | -45.1% (active) |  |
| O=C(COc1ccc(/C=C2\Oc3ccccc3C2=O)cc1)Nc1nccs1 | 93.6% | 84% | 90.3% | -39.8% (active) | 134% | 107% | 68.9% | 116% | 0% (active) | 0% (active) | 40.4% | 41.8% | 91.8% | 90.3% | 125% | -13.3% (active) | 97.2% | 107% | 91.6% |  |
| Oc1ccc(C(c2ccc(O)cc2)c2ccc(Cl)cn2)cc1 | 72.7% | 15.8% | 6.15% (active) | 64.8% | -3.31% (active) | 15.7% | 73.5% | -1.72% (active) | 70.2% |  |  | -11.1% (active) | 72.7% | -14.8% (active) | 86.8% | 28.9% | -34.5% (active) | -29.9% (active) | -36.1% (active) | 98.3% |
| CC1(C)CC(=O)C2=C(C1)OC(C(=O)c1ccccc1)C2c1cccc(Oc2ccccc2)c1 (centres undefined) | 25% | 36.4% | 38.7% | 15.6% | 63.8% | 32.7% | 41.6% | 49.6% | 34.5% | 26.2% | 34.6% | 48.5% | 88.7% | 28.6% | 64% | 89.5% | 64.2% | 68.4% | 38.3% |  |
